Laboratory results from PubChem BioAssay (NCI).
The panel holds about 79,000 compounds, 15% with a hit somewhere; the sample as a whole holds those more often. Calls of active or inactive are those of the source. Cut-off read from the data, not from the text of the source: active = growth inhibition above about 70%; inactive = the rest.

Key:
[1] = NCI Yeast Anticancer Drug Screen. Data for the rad52 strain (AID 147);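 note: 0% = growth of vehicle-treated control cultures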; settings: S. cerevisiae rad52 mutant growth inhibition, stronger effect = higher value
Outline: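 Measured: yeast growth inhibition. System: strain with a defined DNA damage repair alteration. Reference: vehicle-treated control cultures.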

[2] = NCI Yeast Anticancer Drug Screen. Data for the wt1 strain (AID 149);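 note: 0% = growth of vehicle-treated wt1 cultures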; settings: S. cerevisiae wt1 strain (SPY 50644) growth inhibition, stronger effect = higher value
Outline: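 wt1 strain grown with compound or vehicle; inhibition taken from the growth difference.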

[3] = NCI Yeast Anticancer Drug Screen. Data for the rad50EPP+ strain (AID 151);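 note: 0% = growth of vehicle-treated control cultures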; settings: S. cerevisiae rad50 mutant strain, stronger effect = higher value
Outline: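 One strain with a rad50 alteration (rad50EPP+) was compound-treated, its growth then compared to that of vehicle controls.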

[4] = NCI Yeast Anticancer Drug Screen. Data for the mgt1 strain (AID 153); settings: S. cerevisiae mgt1 mutant growth inhibition, stronger effect = higher value
Outline: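 After exposure of the mgt1 yeast mutant to compound, growth was measured and reported as inhibition compared with vehicle controls.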

[5] = NCI Yeast Anticancer Drug Screen. Data for the rad50 strain (AID 155);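 note: 0% = growth of vehicle-only cultures of the same strain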; settings: S. cerevisiae rad50 strain growth inhibition, stronger effect = higher value
Outline: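 DNA repair mutant yeast, compound exposure, growth read-out; inhibition is taken relative to vehicle.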

[6] = NCI Yeast Anticancer Drug Screen. Data for the mec2-1 strain (AID 157); settings: S. cerevisiae mec2-1 strain, stronger effect = higher value
Outline: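 Test agents were screened against the mec2-1 yeast strain, with defined DNA repair or cell cycle alteration. Growth was scored as inhibition against vehicle-only controls.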

[7] = NCI Yeast Anticancer Drug Screen. Data for the rad14 strain (AID 159);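 note: 0% = growth of vehicle-treated control cultures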; settings: S. cerevisiae rad14 strain growth inhibition, stronger effect = higher value
Outline: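 DNA repair-defective yeast, compound-exposed; % growth inhibition derived by comparison with vehicle-treated controls.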

[8] = NCI Yeast Anticancer Drug Screen. Data for the sgs1 mgt1 strain (AID 161);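 note: 0% = growth of cultures given vehicle only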; settings: S. cerevisiae sgs1 mgt1 strain, stronger effect = higher value
Outline: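 Inhibition of yeast growth, normalised to vehicle-treated controls, is reported for a strain bearing genetic alterations in DNA damage repair.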

[9] = NCI Yeast Anticancer Drug Screen. Data for the CLN2oe strain (AID 163);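 note: 0% = growth of vehicle-only control cultures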; settings: S. cerevisiae CLN2oe strain, stronger effect = higher value
Outline: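 Here, growth inhibition in a cell-cycle-altered yeast strain after compound exposure was quantified against vehicle control growth.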

[10] = NCI Yeast Anticancer Drug Screen. Data for the cln2 rad14 strain (AID 165);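 note: 0% = growth equal to vehicle treated cultures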; settings: S. cerevisiae cln2 rad14 strain, stronger effect = higher value
Outline: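 Growth of compound-exposed yeast (cln2 rad14 genotype) measured and expressed as inhibition relative to vehicle.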

[11] = NCI Yeast Anticancer Drug Screen. Data for the bub3 strain (AID 167); settings: S. cerevisiae bub3 mutant strain, stronger effect = higher value
Outline: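 In this screen, a yeast mutant lacking normal mitotic checkpoint function is challenged with compound. Relative growth versus vehicle gives the inhibition value.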

[12] = NCI Yeast Anticancer Drug Screen. Data for the wt2 strain (AID 169);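 note: 0% = growth of vehicle-treated yeast cultures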; settings: S. cerevisiae wt2 strain growth inhibition, stronger effect = higher value
Outline: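 Genetically defined yeast strains from a DNA-repair/cell-cycle panel were used. Compound-exposed yeast growth was measured, and the inhibition was calculated relative to vehicle treatment.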

[13] = NCI Yeast Anticancer Drug Screen. Data for the mlh1 strain (AID 171);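 note: 0% = growth of vehicle-treated control cultures of the same strain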; settings: S. cerevisiae mlh1 strain growth inhibition, stronger effect = higher value
Outline: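 Here the genetically defined yeast mutant is grown with each compound, and the extent to which its growth falls below that of vehicle-exposed cells is reported.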

[14] = NCI Yeast Anticancer Drug Screen. Data for the sgs1 strain (AID 173);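 note: 0% = growth of vehicle-only control cultures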; settings: S. cerevisiae sgs1 mutant, stronger effect = higher value
Outline: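 Relative growth inhibition, referenced to vehicle, was determined in a yeast strain with a defined alteration affecting DNA damage repair or cell cycle control after compound exposure.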

[15] = NCI Yeast Anticancer Drug Screen. Data for the mlh1 rad18 strain (AID 175); settings: S. cerevisiae mlh1 rad18 strain growth inhibition, stronger effect = higher value
Outline: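 In this whole-cell yeast screen, a strain with altered DNA damage repair is challenged with compound, and its growth is measured against matched vehicle-treated controls.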

[16] = NCI Yeast Anticancer Drug Screen. Data for the rad18 strain (AID 177); settings: S. cerevisiae rad18 mutant growth inhibition, stronger effect = higher value
Outline: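 Screen uses a yeast strain with a defined lesion in DNA damage repair; compound effect is read as loss of growth compared to untreated vehicle cultures.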

[17] = at 5.0 µM (retest, dose inferred, filed as 0.5)
[18] = at 50.0 µM (retest, dose inferred, filed as 5.0)

Measured: growth inhibition

O=Cc1ccccc1C=O
inactive: [1]; at 1.2 µM -13% | [1]; at 3.7 µM -11% | [1]; at 11.0 µM -7% | [1]; at 33.0 µM 4% | [2]; at 1.2 µM -35% | [2]; at 3.7 µM -31% | [2]; at 11.0 µM -17% | [2]; at 33.0 µM 0% | [3]; at 1.2 µM -8% | [3]; at 3.7 µM -13% | [3]; at 11.0 µM -2% | [3]; at 33.0 µM 6% | [3]; at 100.0 µM 34% | [4]; at 1.2 µM 4% | [4]; at 3.7 µM 9% | [4]; at 11.0 µM 20% | [4]; at 33.0 µM 36% | [5]; at 1.2 µM 14% | [5]; at 3.7 µM 12% | [5]; [17] -6% | [5]; at 11.0 µM 19% | [5]; at 33.0 µM 28% | [5]; [18] 16% | [5]; at 50.0 µM 44.6% | [6]; at 1.2 µM -17% | [6]; at 3.7 µM -22% | [6]; [17] -8% | [6]; at 11.0 µM -12% | [6]; at 33.0 µM 32% | [6]; [18] 32% | [7]; at 1.2 µM -17% | [7]; at 3.7 µM -12% | [7]; at 11.0 µM -8% | [7]; at 33.0 µM 23% | [8]; [17] -3% | [8]; [18] 43% | [8]; at 50.0 µM 40.3% | [9]; at 1.2 µM 4% | [9]; at 3.7 µM 7% | [9]; at 11.0 µM 3% | [9]; at 33.0 µM 22% | [10]; [17] 5% | [10]; at 50.0 µM 13.6% | [11]; at 1.2 µM 6% | [11]; at 3.7 µM 17% | [11]; [17] -32% | [11]; at 11.0 µM 14% | [11]; at 33.0 µM 23% | [11]; at 50.0 µM 24.4% | [12]; at 1.2 µM -20% | [12]; at 3.7 µM -26% | [12]; at 11.0 µM -15% | [12]; at 33.0 µM -35% | [13]; at 1.2 µM -6% | [13]; at 3.7 µM -5% | [13]; at 11.0 µM 1% | [13]; at 33.0 µM 36% | [14]; at 1.2 µM -19% | [14]; at 3.7 µM -25% | [14]; at 11.0 µM -15% | [14]; at 33.0 µM 2% | [15]; [17] -23% | [15]; [18] 48% | [16]; at 1.2 µM -4% | [16]; at 3.7 µM -5% | [16]; at 11.0 µM 0% | [16]; at 33.0 µM 26%
active: [1]; at 100.0 µM 73% | [2]; at 100.0 µM 90% | [4]; at 100.0 µM 91% | [5]; at 100.0 µM 89% | [6]; at 50.0 µM 80.5% | [6]; at 100.0 µM 90% | [7]; at 100.0 µM 86% | [9]; at 100.0 µM 85% | [10]; [18] 74% | [11]; [18] 76% | [11]; at 100.0 µM 81% | [12]; at 100.0 µM 86% | [13]; at 100.0 µM 84% | [14]; at 100.0 µM 72% | [15]; at 50.0 µM 82% | [16]; at 100.0 µM 88%

CCCNCC(=O)O[C@]1(CC)C(=O)OCc2c1cc1n(c2=O)Cc2cc3ccccc3nc2-1
inactive: [2]; at 1.2 µM 13% | [2]; at 3.7 µM 12% | [2]; at 11.0 µM 28% | [2]; at 33.0 µM 62% | [3]; at 1.2 µM 29% | [4]; at 1.2 µM 21% | [4]; at 3.7 µM 25% | [4]; at 11.0 µM 34% | [4]; at 33.0 µM 63% | [6]; at 1.2 µM 19% | [6]; at 3.7 µM 33% | [6]; [17] -5% | [7]; at 1.2 µM 3% | [7]; at 3.7 µM 0% | [7]; at 11.0 µM 16% | [7]; at 33.0 µM 66% | [8]; [17] 28% | [9]; at 1.2 µM 31% | [9]; at 3.7 µM 34% | [9]; at 11.0 µM 41% | [10]; [17] 0% | [10]; [18] 51% | [10]; at 50.0 µM 64.5% | [11]; at 1.2 µM 17% | [11]; at 3.7 µM 12% | [11]; [17] -9% | [11]; at 11.0 µM 28% | [11]; at 33.0 µM 69% | [11]; [18] 68%
active: [1]; at 1.2 µM 80% | [1]; at 3.7 µM 90% | [1]; at 11.0 µM 94% | [1]; at 33.0 µM 95% | [1]; at 100.0 µM 96% | [2]; at 100.0 µM 85% | [3]; at 3.7 µM 72% | [3]; at 11.0 µM 81% | [3]; at 33.0 µM 89% | [3]; at 100.0 µM 93% | [4]; at 100.0 µM 86% | [5]; at 1.2 µM 83% | [5]; at 3.7 µM 88% | [5]; [17] 78% | [5]; at 11.0 µM 92% | [5]; at 33.0 µM 92% | [5]; [18] 90% | [5]; at 50.0 µM 82.5% | [5]; at 100.0 µM 92% | [6]; at 11.0 µM 75% | [6]; at 33.0 µM 90% | [6]; [18] 86% | [6]; at 50.0 µM 88.1% | [6]; at 100.0 µM 93% | [7]; at 100.0 µM 87% | [8]; [18] 82% | [8]; at 50.0 µM 79% | [9]; at 33.0 µM 71% | [9]; at 100.0 µM 86% | [11]; at 50.0 µM 76.3% | [11]; at 100.0 µM 88%
